Measured values from PubChem BioAssay (NCI).
Where “and” joins values, the source holds several entries; their conditions need not be identical. Equal values may be shown once. Compounds without any hit were thinned out: in the full panel of roughly 83,000, 20% have a hit.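 Treatment: one concentration, 48 hours, 96-well format. Scoring: percent growth, with anything below 10 considered active.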 Calls of active or inactive are those of the source.

Columns and labels:
Assay in all cases: NCI-60 one-dose screen, 48 h (100 = growth as untreated, 0 = no growth, -100 = all killed)
Details in all cases: 10 µM unless noted
[1] = system: BT-549 breast
[2] = system: MDA-MB-435 melanoma
[3] = system: SW-620 colon
[4] = system: MCF7 breast
[5] = system: HCT-116 colon
[6] = system: HCC-2998 colon
[7] = system: KM12 colon

Structure (SMILES) | growth [1] | growth [2] | growth [3] | growth [4] | growth [5] | growth [6] | growth [7]
COc1ccc(/C=C(\C#N)c2cc3ccccc3n2C)cc1 | 51.2% (inactive) | -49.1% (active) | 20% (inactive) | 15.4% (inactive) | 18.2% (inactive) | 24.8% (inactive) | 16.8% (inactive)
Cc1cc(-c2nc3ccccc3s2)ccc1N | – | – | – | 27.4% [100 µM] (inactive) and 5.42% [100 µM] (active) | – | – | –
O=S(=O)(Nc1ccc(Cl)c(Cl)c1)c1ccc(-c2cnc(C3CC3)o2)cc1 | 56.2% (inactive) | -32.8% (active) | – | 17.9% (inactive) | 26.1% (inactive) | 38.2% (inactive) | 20% (inactive)
NC(=O)c1cc(I)ccc1NC(=O)COc1ccc(Cl)cc1Cl | 77.6% (inactive) | 14.9% (inactive) | 79.6% (inactive) | 72.2% (inactive) | 90.7% (inactive) | – | 67.8% (inactive)
Cc1ccc(C(=O)Nc2ccccc2N)cc1 | 61.5% (inactive) | 68.3% (inactive) | – | 74.8% (inactive) | 62.9% (inactive) | – | 87.4% (inactive)
c1ccc(-c2n(Cc3ccc4ccccc4c3)c3ccccc3[n+]2Cc2ccc3ccccc3c2)cc1 | -28.2% (active) | -76.4% (active) | – | -44.2% (active) | -85.4% (active) | -79.3% (active) | -86.8% (active)
O=c1[nH]c(=S)c2c(n1CCCO)CCC2 | 107% (inactive) | 97% (inactive) | – | 96.5% (inactive) | 99.1% (inactive) | 108% (inactive) | 105% (inactive)
O=C(c1cnn2c1NC(c1ccc(F)cc1)C2)N1CCCCC1 (centres undefined) | 110% (inactive) | 94.8% (inactive) | 102% (inactive) | – | 98.2% (inactive) | 113% (inactive) | 106% (inactive)
CCCCCCCCCc1cc(=O)c2c(O)cc(O)cc2o1 | – | – | – | -86.1% [100 µM] (active) and -45.1% [100 µM] (active) | – | – | –
C[C@]1(CO)C[C@@H](O)C[C@]2(C)[C@@H]1CC[C@@]13C[C@@H]4[C@@H](C[C@H]12)[C@]4(C)C3 | 98.8% (inactive) | 99.5% (inactive) | 101% (inactive) | 102% (inactive) | 89.3% (inactive) | – | 109% (inactive)
O=C(N/N=C/c1ccc(OC(F)F)c(OC2CCCC2)c1)c1cnn2c1NC(c1ccccc1)C2 (centres undefined) | 73.4% (inactive) | 18% (inactive) | 78.4% (inactive) | 69.2% (inactive) | 67.4% (inactive) | – | 54.8% (inactive)
CCCCC1COc2cccc3c(SCC(=O)N(C)c4cccc5ccccc45)cc[n+]1c23 (centres undefined) | 102% (inactive) | 103% (inactive) | – | 91.7% (inactive) | 82.5% (inactive) | 90.3% (inactive) | 112% (inactive)
O=C(CCc1ccccc1)On1c(-c2ccccc2)nc2ccccc2c1=S | – | – | – | -34.4% [100 µM] (active) and -60.1% [100 µM] (active) | – | – | –
O=C1Nc2ccc(Cl)cc2/C1=N/N=C(c1ccccc1)c1ccccc1 | 100% (inactive) | 99.8% (inactive) | 94.1% (inactive) | 100% (inactive) | 97.9% (inactive) | – | 93.4% (inactive)
COc1ccc(/C=N/NC(=O)c2cnn(CC(O)Cc3ccccc3)c2N)cc1OC1CCCC1 (centres undefined) | 75.7% (inactive) | 100% (inactive) | – | 83.7% (inactive) | 90.4% (inactive) | 116% (inactive) | 35.2% (inactive)
CCCCNNC(=O)c1ccc(Br)cc1 | 78.7% (inactive) | 36.5% (inactive) | 32.6% (inactive) | 48% (inactive) | 19.5% (inactive) | 61.4% (inactive) | 78.1% (inactive)
CN(C)CCNc1ccc(NCC[N+](C)(C)Cc2ccc([N+](=O)[O-])cc2)c2c1C(=O)c1ccccc1C2=O | – | – | – | 6.38% [25 µM] (active) and -100% [25 µM] (active) | – | – | –
COc1ccc(OC)c(/C=C2\Oc3cc(O)ccc3C2=O)c1 | 79.8% (inactive) | 82.7% (inactive) | – | 94.2% (inactive) | 79.2% (inactive) | 99.3% (inactive) | 108% (inactive)

Structure (SMILES) | growth [1] | growth [2] | growth [3] | growth [4] | growth [5] | growth [6] | growth [7]
CSC1=CC(=O)c2ccccc2C1=O | 92.3% (inactive) | 89.4% (inactive) | -55.2% (active) | 93.2% (inactive) | -57% (active) | – | 71.9% (inactive)
O=S(=O)(OCCO)c1ccccc1 | 105% (inactive) | 98.2% (inactive) | 101% (inactive) | – | 104% (inactive) | 113% (inactive) | 103% (inactive)
CC(=O)c1cc2c(s1)C(=O)c1scc(C(C)=O)c1C2=O | – | – | – | -68.6% [100 µM] (active) and -79.8% [100 µM] (active) | – | – | –
CCOC(=O)C1(C#N)C(=O)c2cc[n+](CC[n+]3ccc4c(c3)C(=O)C(C#N)(C(=O)OCC)C4=O)cc2C1=O (centres undefined) | – | – | – | 88.7% [100 µM] (inactive) and 89.4% [100 µM] (inactive) | – | – | –
Cn1c2ccccc2c2nn(C(=O)c3ccccc3)c(=O)nc21 | 114% (inactive) | 105% (inactive) | 100% (inactive) | – | 109% (inactive) | 107% (inactive) | 106% (inactive)
O=C(N/N=C/c1ccc2c(c1)OCO2)c1cnn2c1NC(c1ccccc1)C2 (centres undefined) | 60.6% (inactive) | 3.07% (active) | – | 33% (inactive) | 25.1% (inactive) | 45.3% (inactive) | 21.3% (inactive)
COc1ccc(/C=C2\Oc3cc(C)c(Cl)cc3C2=O)cc1OC | 89.1% (inactive) | 96.6% (inactive) | 104% (inactive) | 83.1% (inactive) | 84.6% (inactive) | 116% (inactive) | 100% (inactive)
O=C1N(c2ccccc2)N=C2c3ccncc3C3=NN(c4ccccc4)C(=O)C123 (centres undefined) | – | – | – | 28.9% [100 µM] (inactive) and -33.6% [100 µM] (active) | – | – | –
CC(C)C1OC23CCCCC2C(C#N)(C#N)C1(C#N)C(=N)O3 (centres undefined) | – | – | – | -20.4% [100 µM] (active) | – | – | –
CCOc1cc2c(cc1O)C(=O)C[C@@H]1[C@@H]2CC[C@]2(C)[C@@H](O)CC[C@@H]12 | – | – | – | 4.23% [100 µM] (active) and -100% [100 µM] (active) | – | – | –
O=c1[nH]c(=O)n(Cc2ccc(F)cc2)cc1F | 102% [50 µM] (inactive) | 104% [50 µM] (inactive) | – | 96.3% [50 µM] (inactive) | 112% [50 µM] (inactive) | 112% [50 µM] (inactive) | 106% [50 µM] (inactive)
CCCCCCCC/C=C\CCCCCCCCOc1cccc(CC(=O)NCC[N+]2(C)CCCC2)c1 | 115% (inactive) | 85.7% (inactive) | 77.9% (inactive) | 73.4% (inactive) | 76.2% (inactive) | – | 69.2% (inactive)
COc1cc(/C=N/NC(=O)c2cnn3c2NC(c2ccccc2)C3)cc(OC)c1OC (centres undefined) | 60.2% (inactive) | -15.9% (active) | 32.8% (inactive) | – | 35% (inactive) | 91.2% (inactive) | 30.6% (inactive)
CC(C)(C)c1cc(C2COC(=O)COCC(=O)OCCOCCOCCO2)cc(C(C)(C)C)c1O (centres undefined) | – | – | – | 64.9% [100 µM] (inactive) and 75.7% [100 µM] (inactive) | – | – | –
O=c1c2ncn(C3CCCCO3)c2n(-c2ccccc2)c(=S)n1-c1ccccc1 (centres undefined) | – | – | – | 43.5% [100 µM] (inactive) and 61.3% [100 µM] (inactive) | – | – | –
NC(=O)c1cc(Cl)ccc1NC(=O)COc1ccccc1 | 43.8% (inactive) | -56.9% (active) | 35.3% (inactive) | 30.5% (inactive) | 31.5% (inactive) | 83.1% (inactive) | 38.3% (inactive)
CCOC(=O)c1[nH]c2cc(Cl)ccc2c1[C@@H](C(=O)NC(C)(C)C)N(CC)C(=O)CCCCC#Cc1cccc2c1CN(C1CCC(=O)NC1=O)C2=O (some centres undefined) | 3.98% (active) | 18.1% (inactive) | – | 12.5% (inactive) | 24.6% (inactive) | 6.54% (active) | 10.3% (inactive)
N#Cc1cnn2c1n[n+]([O-])c1ccc(Cl)cc12 | – | – | – | 9.63% [100 µM] (active) and -99.2% [100 µM] (active) | – | – | –
